# Results from the supplement of paper PMC9334596.
# In all, about 5,300 compounds were measured (“PER2::LUC luminescence relative to vehicle control”: median about 0.96, highest 2% from about 1.3 on). The sample holds the highest values, similar compounds and a random draw of the others, so the mix is not that of the screen.
# System: mPer2Luc MEF
# Experiment: PER2::LUC luminescence relative to vehicle control (fold of vehicle); higher = higher PER2::LUC reporter signal
# Conditions: 10 µM
# Outline: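 The value is PER2::LUC luminescence expressed as fold of vehicle control. Mouse embryonic fibroblasts carrying the mPer2Luc reporter were seeded at ~3000 cells per well in 384-well plates and grown in DMEM with 10% FBS at 37 °C and 5% CO2. Compounds from commercial libraries were added at 10 μM 48 h after seeding, and luminescence was read with the ONE-Glo luciferase assay system 24 h and 30 h after treatment, followed by an alamarBlue viability assay.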
SMILES,PER2::LUC luminescence (time after treatment 24 h),PER2::LUC luminescence (time after treatment 30 h)
C[C@@](N)(C(=O)O)c1ccc(C(=O)O)cc1,1.01,0.938
COc1ccc(C(OCCN2CCC[C@H](C(=O)O)C2)(c2ccc(OC)cc2)c2ccc(OC)cc2)cc1,0.855,1.04
CO/S(=N\S(=O)(=O)c1ccc(Cl)cc1)c1ccc([N+](=O)[O-])cc1 (stereo unspecified),0.994,1.22
CS(=O)(=O)c1ccc(C(=O)Nc2ccc(Cl)c(-c3ccccn3)c2)c(Cl)c1,1.17,1.14
CC(C)(C)c1ccc(/C=C/C(=O)Nc2ccc3c(c2)OCCO3)cc1,0.942,1.11
Cc1cccc(/C=C/c2ccccc2)n1,1.35,1.16
COc1cc(O)c(C(=O)/C=C/c2ccc(OC)c(O)c2)c(OC)c1,1.08,1
CCCCC/C=C\C[C@@H](O)/C=C/c1cccc(C[C@@H](O)CCCCO)n1,1.07,0.841
COc1cc(N2CCOCC2)ccc1NC(=O)c1csc(-c2cccnc2)n1,0.906,1.02
COc1ccc(-c2coc3c(OC)c(OC)cc(O)c3c2=O)cc1,1.01,1.13
CCCCc1ccc(NC(C)=O)c(C)c1,1.1,1.05
OC[C@H]1O[C@@H](O[C@H]2[C@H](O)[C@@H](O)[C@@H](O)O[C@@H]2CO)[C@H](O)[C@@H](O)[C@@H]1O,0.982,0.927
Cc1ccc(NC(=O)c2cccc(N(C)C)c2)cc1NC(=O)c1ccc(O)cc1,1.1,1.56
CCCCNc1ccc(C(=O)OCCOCCOCCOCCOCCOCCOCCOCCOCCOC)cc1,1.07,0.94
N[C@H](CC(=O)O)C(=O)O,1.09,1.08
CCCNC[C@]1(O)[C@H](C)O[C@@H](O[C@H]2[C@H](C)[C@@H](O[C@@H]3O[C@H](C)C[C@H](N(C)C)[C@H]3O)[C@](C)(O)C[C@@H](C)CN[C@H](C)[C@@H](O)[C@](C)(O)[C@@H](CC)OC(=O)[C@@H]2C)C[C@@]1(C)OC,1.05,0.881
COc1ccc(-c2cc(=O)c3ccccc3o2)cc1,1.72,1.29
O=c1c(O)c(-c2ccccc2)oc2cc(O)cc(O)c12,1.24,1.34
O=C(O)c1cc(=O)c2c(Cl)cc(Cl)cc2[nH]1,1.04,1
Cc1nnc(-c2sc(NC(=O)[C@H](C(C)C)n3c(=O)[nH]c4ccccc4c3=O)nc2C)o1,1.04,0.956
CC(C)(C)c1ccc(S(=O)(=O)Nc2ccc(-n3ccnc3)cc2)cc1,1.15,1.26
CC(CC(=O)O)C(N)C(=O)O (racemic),0.979,0.922
Cc1c2c(c(O)c3c(O)cccc13)C(=O)O[C@@H]2[C@@H]1[C@H](O)C(=O)C(C(N)=O)=C(O)[C@H]1N(C)C [Alpha-APO-OXYTETRACYCLINE],0.979,0.958
CN(c1nccc(=O)[nH]1)C1CCN(c2nc3ccccc3n2Cc2ccc(F)cc2)CC1,1.07,1.45
CC(C)=CCC[C@](C)(O)[C@H]1CC[C@]2(C)[C@@H]1CC[C@@H]1[C@@]3(C)CCC(=O)C(C)(C)[C@@H]3CC[C@]12C,1.05,0.987
C[C@@H]1O[C@@H](OC[C@H]2O[C@@H](Oc3cc(O)c4c(c3)O[C@H](c3ccc(O)cc3)CC4=O)[C@H](O)[C@@H](O)[C@@H]2O)[C@H](O)[C@H](O)[C@H]1O,0.957,0.972
NC[C@H]1CC[C@H](C(=O)Oc2ccc(CCC(=O)O)cc2)CC1,0.828,0.901
CCCC(=O)OCc1ccc(OC(=O)/C=C(C)/C=C/C=C(C)/C=C/C2=C(C)CCCC2(C)C)cc1,1.02,1.16
